The compounds below were run on HepG2 (assay: GSK_TCMDC: Percent inhibition of human HepG2 cell line. Test compounds present at 10uM.).
Assay type: functional

Row | Structure (SMILES) | Inhibition [%]
1 | CN(CCN1CCCC1)c1nc2cc(-n3cnc4cc(-c5ccc(Cl)cc5)sc4c3=O)ccc2[nH]1.CS(=O)(=O)O | 76
2 | CCOc1ccc(N(CC)S(=O)(=O)c2cc(Br)cc3c2N(C(=O)C2CC2)CC3)cc1 | 0
3 | CC(C)n1cc(CN2CCCC(C(=O)Nc3cccc(-c4cc5ccccc5[nH]4)c3)C2)cn1 (stereo not given) | 34
4 | C=CCOc1ccc(C(=O)Nc2nonc2-c2ccc(OC)c(OC)c2)cc1 | 2
5 | CC(C)C(=O)ONC1=NC(=N)N(OCCCOc2cc(Cl)c(Cl)cc2Cl)C(C)(C)N1 | 64
6 | Cc1cc(CNCC2CCC(CNCCCc3ccccc3)CC2)ccc1O (stereo not given) | 25
7 | Cc1ccc(C(NC(=O)C2CCCCC2)c2ccc3cccnc3c2O)cc1 (stereo not given) | 69
8 | O=C(Nc1cccc([N+](=O)[O-])c1)Nc1ccc(Cl)c(C(F)(F)F)c1 | 15
9 | O=C(Nc1ccc(OC2CCN(Cc3ccsc3)C2)c(Cl)c1)c1ccsc1.O=C(O)C(F)(F)F (stereo not given) | 4
10 | CCCCOC(=O)NCCCC[C@H](NC(=O)OC(C)(C)C)C(=O)N[C@H](C(=O)OC(c1ccccc1)c1ccccc1)[C@H]1O[C@@H](n2ccc(=O)[nH]c2=O)[C@@H]2OC(C)(C)O[C@@H]21 | 7
11 | CC(C)(CNC(=O)C1CCN(Cc2ccc(Cl)cc2)CC1)c1nc(-c2ccc(Cl)c(O)c2)c(-c2ccncc2)[nH]1.Cl | 36
12 | O=C(CCNc1ccnc(NCC2CCCCC2)n1)Nc1ccccc1.O=C(O)C(F)(F)F | 55
13 | O=C(/C=C/c1ccc(Cl)c(Cl)c1)NCCCCCN1CCCN(C(=O)Nc2ccc(Cl)c(Cl)c2)CC1 | 55
14 | CCOc1cc(Cl)c(C(C)NC(=O)c2ccccc2)cc1OCC (stereo not given) | 0
15 | CCCc1cc(Cc2cnc(N)nc2N)cc(CC)c1O.Cl | 56
16 | CC(C)N1CCC(N(Cc2ccc(-c3ccc(Cl)cc3)cc2)C(=O)Cn2c(CCc3cccc(F)c3F)nc(=O)c3ccccc32)CC1.O=C(O)C(O)C(O)C(=O)O | 61
17 | COC(=O)Cc1ccc(N)c2ccccc12.Cl | 2
18 | CCC(C)(C)c1ccc(S(=O)(=O)Nc2ccc(Cl)c(OCCN3CCCCC3)c2)cc1 | 100
19 | CCCCCCNC(=O)C1Cc2c([nH]c3ccc(Br)cc23)C2(CCN(Cc3ccccc3)CC2)N1 (stereo not given) | 100
20 | CC(=O)Nc1ccccc1OCc1cc2cc(C(=O)N3CCC(N4C(=O)OCc5ccccc54)CC3)ccc2o1 | 34

Row | Structure (SMILES) | Inhibition [%]
21 | O=C(/C=C/c1ccccc1Cl)Nc1ccc(Br)c(OCCN2CCC(O)(c3ccccc3)CC2)c1.O=C(O)C(=O)O | 39
22 | CN1CCc2cc(CN3CC4(C)CC3CC(C)(C)C4)c(O)cc2C(c2ccccc2)C1.Cl (stereo not given) | 0
23 | COc1cc2c(cc1NS(=O)(=O)c1ccc(OCc3ccc(Br)cc3)cc1)CCN(C1CCC1)CC2.Cl | 36
24 | CN1CCCC(CN2CCN(Cc3ccc(-c4cccc(-c5nc6cc(F)ccc6[nH]5)c4)cc3)CC2)C1.O=C(O)C(F)(F)F (stereo not given) | 92
25 | CCOc1ccc(-c2nonc2NC(=O)CC(C)C)cc1OCC | 0
26 | Nc1nc(-c2ccc3c(Nc4ccc(F)c(Cl)c4)ccnc3c2)cs1 | 13
27 | Br.CCCN(CCCCCCN(CCC)CCc1ccc(O)c(O)c1)CCc1ccc(O)cc1 | 0
28 | CCN1CCCC(Nc2ccnc3cc4ccccc4cc23)C1 (stereo not given) | 38
29 | O=c1c2ccccc2[nH]c2nc3ccccc3c(Nc3ccccc3)c12 | 8
30 | COc1ccc(OCc2ccccn2)c(C2CCN(CCCCNC(=O)c3ccc(NC(=O)c4ccc(Cl)cc4)cc3)CC2)c1.Cl | 18
31 | CN(C)CC(=O)NCC(NCCCNc1cc(=O)c2ccccc2[nH]1)c1cc(Br)cc(Br)c1 (stereo not given) | 6
32 | CC(C)(C)Oc1ccc(C[C@@H]2NC3(C(=O)N(Cc4ccc(Cl)c(Cl)c4)c4ccccc43)C3C(=O)N(c4ccc(Br)cc4)C(=O)C32)cc1 (stereo not given in full) | 1
33 | O=C(Nc1cccc(Cl)c1N1CCOCC1)C(Cl)(Cl)Cl | 3
34 | O=C(/C=C/c1ccc(Cl)cc1Cl)N1CCC(CCN2CCC(c3c[nH]c4ccccc34)CC2)CC1 | 94
35 | Br.Cc1cc(Br)c(OCCCON2C(=N)N=C(N)NC2(C)C)c(Br)c1 | 62
36 | O=C(/C=C/c1ccc(Cl)c(Cl)c1)NC1CCC(CN2CCC(c3c[nH]c4ccncc34)CC2)CC1 (stereo not given) | 16
37 | CCc1ccc(CN2CCC(CNC(=O)c3cc(-c4cccc(Cl)c4)cs3)C2)cc1.O=C(O)C(F)(F)F (stereo not given) | 27
38 | Cl.Cn1ccc(-c2cccc(Nc3ccnc4cc(-c5nccs5)ccc34)c2)n1 | 39
39 | O=C(Nc1ccc(OC2CCN(Cc3ccc(F)cc3)CC2)cc1)c1cccs1.O=C(O)C(F)(F)F | 6
40 | Cc1cc(N(CCCN(C)C)Cc2cc(F)cc(F)c2)nc(Nc2ccc(Cl)cc2)n1 | 37
